Assay results reported in PubChem BioAssay (NCI).
About 83,000 compounds went through this panel and 20% of them were active in at least one assay; those are over-represented in the sample as a whole.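 Values shown are percent growth following 48 h exposure of cells in 96-well plates to a single concentration of compound; below 10 was considered active.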 A number with no mark means an inactive call. The source made the active and inactive calls.

Legend:
Experiment in all cases: NCI-60 one-dose screen, 48 h (100 = growth as untreated, 0 = no growth, -100 = all killed)
Conditions in all cases: 10 µM unless noted
NCI-H23 lung = system: NCI-H23 lung
NCI-H226 lung = system: NCI-H226 lung
NCI-H322M lung = system: NCI-H322M lung
HOP-62 NSCLC = system: HOP-62 NSCLC
NCI-H460 lung = system: NCI-H460 lung
HOP-92 NSCLC = system: HOP-92 NSCLC
NCI-H522 lung = system: NCI-H522 lung
A549/ATCC NSCLC = system: A549/ATCC NSCLC
786-0 renal = system: 786-0 renal
COLO 205 colon = system: COLO 205 colon

Row | SMILES | growth (NCI-H23 lung) | growth (NCI-H226 lung) | growth (NCI-H322M lung) | growth (HOP-62 NSCLC) | growth (NCI-H460 lung) | growth (HOP-92 NSCLC) | growth (NCI-H522 lung) | growth (A549/ATCC NSCLC) | growth (786-0 renal) | growth (COLO 205 colon)
1 | C=C(C)[C@@H]1CC[C@]2(C(=O)O)CC[C@]3(C)[C@H](CC[C@@H]4[C@@]5(C)C[C@@H](CC#Cc6ccc(Br)cc6)C(=O)C(C)(C)[C@@H]5CC[C@]43C)[C@@H]12 | 31.2% | 17.3% | 65.7% | 52.3% | 42.3% | 65.8% | 17.3% | 33.1% | 63.1% | 69.1%
2 | OC1(c2ccc(Cl)c(C(F)(F)F)c2)CCN(CCCC(c2ccc(F)cc2)c2ccc(F)cc2)CC1 | -74.9% (active) | 28.9% | -75.5% (active) | -94.6% (active) | -95% (active) | -87.5% (active) | -80.5% (active) | -70.7% (active) | -97.6% (active) | -92.6% (active)
3 | CN1C(=O)N(C)C2NC(N/N=C/c3ccccc3)=NC21 (stereo not given) | 100% | 95% | 94.5% | 94.5% | 103% | 102% | 104% | 100% | 104% | 106%
4 | CN1C(=O)N(C)[C@H]2NC(NN)=N[C@H]21 | 103% | 93.3% | 91.2% | 98.8% | 103% | 90.3% | 102% | 97.9% | 99.8% | 104%
5 | O=C1Nc2c(ccc(Cl)c2Cl)/C1=C/c1ccc(O)cc1 | 86.7% | 90.1% | 107% | 86.1% | 94.1% | 65.7% | 64.1% | 35.7% | 92.3% | 98.6%
6 | COc1cc(NCC(C)(O)CN(CC(C)C)CC(C)C)c2nc(C)ccc2c1 (stereo not given) | 79.7% | 74.1% | 89.3% | 92.5% | 101% | 79.8% | 77.6% | 91% | 86.6% | 79.5%
7 | CN1C2CCC1CN(c1cnc(C(=O)Nc3cc(F)cc4cccnc34)cn1)C2 | 46.8% | 88.9% | 74.6% | 88.6% | 83.4% | 81.2% | 24.4% | 87.5% | 51.8% | 10.4%
8 | CC(C)(C)OC(=O)N1C/C(=C\c2ccoc2)C(=O)/C(=C/c2ccoc2)C1 | 99.1% | 98.3% | 87.7% | 93.9% | 107% | 100% | 78.8% | 102% | 93.8% | 109%
9 | COc1ccc(NS(=O)(=O)c2ccc(C)cc2)c([N+](=O)[O-])c1 | 96.6% | 90.8% | 94% | 97.3% | 106% | 83.5% | 87.9% | 99.7% | 107% | 112%
10 | FC(F)(F)Oc1cccc(-c2cc(NCCCCCCNc3cc(-c4cccc(OC(F)(F)F)c4)nc4ccc(N5CCCC5)cc34)c3cc(N4CCCC4)ccc3n2)c1 | -19.9% (active) | 68.5% | -79.3% (active) | -14% (active) | -52.1% (active) | -23.9% (active) | -49.5% (active) | -75% (active) | -83.4% (active) | -51.9% (active)
11 | COc1cc(NCCN(CC(C)C)C2CCCC2)c2ncccc2c1 | 81.1% | 92% | 118% | 82.9% | 95.7% | 95.9% | 78.1% | 81.7% | 98.1% | 101%
12 | FC(F)(F)c1cccc(Oc2ccc(Nc3ncnc4ccc(OCCCN5CCOCC5)cc34)cc2Cl)c1 | 76.1% | 84.7% | 37.5% | 62.3% | 14.2% | 41.5% | 35.1% | 49.4% | 44.6% | 47%
13 | Cc1c(C(=O)NO)sc2ncnc(Nc3ccc(NC(=S)Nc4ccccc4)cc3)c12 | 96.5% | 104% | 107% | 101% | 102% | 115% | 92.1% | 101% | 99.1% | 113%
14 | Fc1ccc(C2CC(c3cccc(Nc4ccncc4)c3)=NN2c2cc(Cl)cc(Cl)c2)cc1 (stereo not given) | 80.2% | 90.5% | 73% | 44.4% | -75.5% (active) | 58.3% | 73% | 29.1% | 102% | -54.5% (active)
15 | COc1cc2nc(-c3ccc(C(F)(F)F)cc3)cc(OCCCN3CCCCC3)c2cc1OC | 57.9% | -11.8% (active) | 62.3% | 57.6% | 17.7% | 27.9% | 33.6% | 44.4% | 48.4% | 11.6%
16 | CCc1c(Nc2ccc(C)cc2)nc(N)[nH]c1=O | 103% | 102% | 103% | 98.7% | 108% | 93.7% | 90.5% | 99.5% | 100% | 108%
17 | Cc1nccc2c3ccc(OCc4cn(-c5ccc(Cl)cc5)nn4)cc3n(CCCc3ccccc3)c12 | 70.5% | -10.9% (active) | 50% | 6.51% (active) | 14.4% | 26.6% | 46.6% | 4.77% (active) | -72.6% (active) | -3.42% (active)
18 | Cc1ccc(/C=C/C(=O)c2ccc(N)cc2)c(C)c1 | 10.4% | 109% | 93% | 104% | 97.2% | 88.2% | -76.5% (active) | 99.2% | -63.5% (active) | 60.3%
19 | CC(=O)c1c[nH]c2ccc(-c3ccnc(Nc4ccc(NC(=O)c5cccc(F)c5)c(CN5CCOCC5)c4)n3)cc12 | -13.2% (active) | -0.697% (active) | -1.47% (active) | 1.97% (active) | -6.06% (active) | -22.8% (active) | 0.424% (active) | 8.56% (active) | 5.7% (active) | -17.8% (active)
20 | NNC(=O)/C(=C\c1ccc([N+](=O)[O-])cc1)CC(=O)c1ccc(Cl)c(Cl)c1 | 91.6% | 69.2% | 84.3% | 83.3% | 90.5% | 103% | 77.2% | 78.9% | 92.9% | 100%

Row | SMILES | growth (NCI-H23 lung) | growth (NCI-H226 lung) | growth (NCI-H322M lung) | growth (HOP-62 NSCLC) | growth (NCI-H460 lung) | growth (HOP-92 NSCLC) | growth (NCI-H522 lung) | growth (A549/ATCC NSCLC) | growth (786-0 renal) | growth (COLO 205 colon)
21 | COC(=O)CCCCCCCCC1(C)C=CC(C(C)O)=CC1 (stereo not given) | 96.2% | 97% | 109% | 101% | 111% | 93.2% | 89% | 94% | 108% | 111%
22 | Cc1ccccc1CNc1ccc(N2CCOCC2)cc1 | 99.1% | 107% | 98.3% | 117% | 112% | 115% | 101% | 103% | 107% | 108%
23 | COc1ccc2c(c1)OC13Oc4cc(OC)ccc4C=C1CCCC3=C2 | 48.3% | 64.1% | 80.8% | 41.4% | 14.3% | 26.6% | 20.4% | 75% | 38.7% | -9.95% (active)
24 | CCOC(=O)c1c(SC)nn(-c2cc(=O)[nH]c3ccc(Br)cc23)c1N | 96% | 99.2% | 106% | 89.7% | 87.8% | 95.8% | 95.1% | 98.1% | 97.6% | 98.2%
25 | COc1cc2nc(-c3ccc(-c4nn[nH]n4)cc3)[nH]c(=O)c2cc1OC | 93.7% | 106% | 176% | 99.3% | 115% | 132% | 96.1% | 30.5% | 104% | 117%
26 | CCCCCN1C=C/C(=C\C(=O)N(C)c2ccc(Br)cc2)c2ccccc21 | 87.3% | 86.3% | 98.8% | 94.5% | 105% | 82.7% | 82.1% | 95.2% | 98% | 108%
27 | C#CC(=O)Nc1cccc(Nc2nc3c(c(NCc4ccccc4)n2)CCCC3)c1 | -61.2% (active) | -31.4% (active) | -56.9% (active) | -82.8% (active) | -57.8% (active) | -71.7% (active) | -60.7% (active) | -48.5% (active) | -90.3% (active) | -68.9% (active)
28 | O=S(=O)(NCCCNc1nccc(-c2c(-c3cccc(O)c3)nc3occn23)n1)c1ccc(Br)cc1 | 101% | 103% | 113% | 124% | 97.1% | 108% | 94.3% | 98.2% | 106% | 31.9%
29 | Nc1cc(N)c2cccnc2c1O | 35.5% | 89.8% | 78% | 69.5% | 15.2% | 72.3% | 67.2% | 63% | 89.8% | 102%
30 | COc1ccc(C(=O)c2cc(C)c(OC)c(C)c2)c(OC)c1N(C(=O)C(Cl)Cl)C(=O)C(Cl)Cl | 21.9% | 15.9% | 41.5% | 17.7% | 2% (active) | 2.49% (active) | 11% | 13.6% | 14.1% | -34.6% (active)
31 | Nc1ncc(C#Cc2cncc(NC(=O)c3cccc(C(F)(F)F)c3)c2)c2cccnc12 | 30.4% | 39.2% | 81% | 52.8% | 12.3% | 65.6% | 67.2% | 31.8% | 63.9% | 47%
32 | O=S(=O)(NCCNc1nccc(-c2c(-c3cccc(F)c3)nc3occn23)n1)c1cccc2ccccc12 | 75.8% | 53.6% | 74.8% | 71% | 58.2% | 47% | 46.2% | 44.1% | 48% | 40.7%
33 | CC1(C)NCCC[C@]2(C)[C@H]3CC=C4[C@@H]5C[C@@](C)(CO)CC[C@]5(C)CC[C@@]4(C)[C@]3(C)CC[C@@H]12 | 81.3% | 83.9% | 81.7% | 88.8% | 4.29% (active) | 38.3% | 73.8% | 51% | 55.5% | -4.98% (active)
34 | O=C(OC(OC(=O)c1cc(Cl)cc(Cl)c1)c1cccc2ccccc12)c1ccccc1 (stereo not given) | 93.6% | 98.7% | 101% | 99.5% | 107% | 101% | 80.4% | 92.6% | 101% | 112%
35 | Fc1cc(C2=NNC(c3ccc[nH]3)C2)ccc1-n1ccc(C(F)(F)F)n1 (stereo not given) | 89.2% | 83.9% | 86.3% | 80.3% | 64.8% | 102% | 73.6% | 68.4% | 85.8% | 109%
36 | Cc1ccc(O)c(C(=O)O)c1 | 100% | 105% | 115% | 99.8% | 103% | 101% | 99% | 103% | 104% | 120%
37 | C=C(C)[C@@H]1CC[C@]2(C(=O)N3CCN(C)CC3)CC[C@]3(C)[C@H](CC[C@@H]4[C@@]5(C)CCC(=O)C(C)(C)[C@@H]5CC[C@]43C)[C@@H]12 | 89.9% | 88.5% | 91.5% | 86.4% | 21% | 52.8% | 85.1% | 85.1% | 71.1% | 72.4%
38 | Clc1ccc(N2N=C(c3cccc(Nc4ccncc4)c3)CC2c2ccccc2)cc1 (stereo not given) | 92.6% | 94.5% | 92.7% | 92.2% | 98.9% | 67.7% | 80.4% | 93.9% | 10.9% | 73.1%
39 | O=C1/C(=C/c2ccc(O)cc2)COc2ccc(-c3ccccc3)cc21 | 95.9% | 102% | 94.1% | 80.1% | 66% | 84.5% | 84.2% | 90.4% | 21.4% | 90.7%
40 | O=C(N/N=C/c1ccc(O)c(O)c1)c1sc2ccccc2c1Cl | 97% | 68.8% | 98.5% | 81.7% | 46% | 49.7% | 95% | 96.3% | 65.2% | 53.5%
